Screening results from PubChem BioAssay.
A selection: hits, their analogues and other compounds. The true share with any hit is near 3.8%.
MT1-MMP txn act – MT1-MMP promoter transcription activation | activation factor at 10 µM | AID 750 | HT1080 MT1-MMP promoter luciferase reporter, luminescence, overnight; hits give high values | hit rate 0.16% among 86,000;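 active = activation factor of at least 2 for MT1-MMP transcription at 10 µM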
ERa coact inh – blocks coactivator binding to human estrogen receptor alpha. P03372. TR-FRET ER-alpha LBD / SRC-1 peptide, estradiol-bound. inhibition, % at 25.6 µM. hit rate 1.7% among 86,000; in the data active = inhibition above about 50%;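 also: 0% = receptor plus peptide control and 100% = peptide only without receptor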
Target sequence (P03372 whole entry, looked up, the tested form may be a part): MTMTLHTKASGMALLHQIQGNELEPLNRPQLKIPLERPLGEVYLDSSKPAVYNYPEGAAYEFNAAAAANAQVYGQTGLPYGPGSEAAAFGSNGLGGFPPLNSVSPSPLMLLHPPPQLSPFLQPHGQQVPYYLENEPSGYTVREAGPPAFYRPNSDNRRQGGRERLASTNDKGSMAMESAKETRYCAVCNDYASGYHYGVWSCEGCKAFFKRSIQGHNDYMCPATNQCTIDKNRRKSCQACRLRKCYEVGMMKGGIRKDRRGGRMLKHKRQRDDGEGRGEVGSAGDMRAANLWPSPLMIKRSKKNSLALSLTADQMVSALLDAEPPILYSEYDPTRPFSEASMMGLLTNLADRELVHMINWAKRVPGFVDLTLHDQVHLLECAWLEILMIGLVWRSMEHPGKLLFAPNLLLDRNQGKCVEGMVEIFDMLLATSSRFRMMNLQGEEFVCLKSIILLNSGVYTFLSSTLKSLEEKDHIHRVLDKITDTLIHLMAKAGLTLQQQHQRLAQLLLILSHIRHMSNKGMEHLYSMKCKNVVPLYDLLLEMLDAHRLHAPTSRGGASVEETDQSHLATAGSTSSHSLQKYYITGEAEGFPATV
ERa SRC1 pot – ER-alpha (human) coactivator binding potentiation; hit rate 1.3% among 86,000; AID 639; coactivator binding (% of control), % at 25.6 µM; TR-FRET ERalpha-LBD/SRC-Cy5 coactivator binding, 2 h; 100 = basal binding, no effect; in the data active = activity above about 200%;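 also: binding measured in presence of low estradiol as agonist stimulus; 0% = peptide alone without receptor and 100% = receptor with peptide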
ERb coact inh – blocks coactivator binding to human estrogen receptor beta. Q92731. TR-FRET ER-beta LBD / SRC1-Cy5 peptide binding; receptor agonist-loaded with 1 µM estradiol. inhibition, % at 25.6 µM. hit rate 1.3% among 86,000. AID 633;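 active = compounds whose percent inhibition of the receptor-coactivator binding signal exceeds about 50% in the single-dose screen, limit read from the data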;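 also: 0% = receptor plus peptide wells without compound and 100% = peptide-only wells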
DAT uptake mod – changed human dopamine transporter uptake under cocaine IC80 | AID 449768 | B-score at 10 µM | LLC-PK1 hDAT cells, [14C]-dopamine uptake with cocaine IC80; actives deviate in either direction | hit rate 1.3% among 110,000 | Q01959;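 active = Z score or B-score, a plate-position-corrected score, falls beyond the plate's 99.7% confidence bounds, in either direction; inactive = both scores lie inside the 99.7% bounds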;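 also: scored against the spread of the other compound wells on the same plate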
* marks the source's active call; other numbers are inactive results; nt = no result shown; + = active, no number; [ ] = remark or other dose.

SMILES | MT1-MMP txn act | ERa coact inh | ERa SRC1 pot | ERb coact inh | DAT uptake mod
C=CCOC(=O)C1=C[C@@H](c2csc3ccccc23)[C@H](CCCO)[C@@H](OCC)O1 | nt | nt | nt | nt | 1.17
CCOc1ccc(C(C)=O)cc1COc1ccc(-n2cnnn2)cc1 | 1 | 55.5*[fluorescence artefact?] | 52.6 | 22.6 | 1.61
S=C1NC[C@H](c2ccccc2)N1CC1CCCCC1 | nt | nt | nt | nt | -0.431
CN(CCOc1ccc(-c2ccn(S(=O)(=O)c3cccc4ccccc34)n2)cc1)c1ccccn1 | nt | nt | nt | nt | -8.28*
O=C(CSc1nnc(-c2cccc(Cl)c2)o1)Nc1ccc2c(c1)OCCO2 | 1.4 | 54.5*[fluorescence artefact?] | 145.1 | 21.7 | 0.216
Fc1ccc(CN2CCCCCCC2)cc1 | 1.2 | 0.7 | 96.2 | -0.7 | -0.598
Clc1ccc(-c2nc3n(n2)Cc2ccccc2-3)cc1 | 0.6 | 20.8 | 288.6* | 15.8 | -0.905
Cc1ccc2nc(-c3ccc(NC(=O)c4ccco4)cc3)[nH]c2c1 | 1.3 | 59.1*[fluorescence artefact?] | 175.7 | 36.3 | -0.479
CSCCC(NC(=O)c1ccco1)C(=O)OCC(=O)Nc1sccc1C#N (stereo not drawn) | 1.3 | 55.9*[fluorescence artefact?] | 43.0 | 53.9* | nt
O=C(CSc1ncnc2c1oc1ccccc12)c1cccs1 | 1.6 | 7.7 | 282.9*[fluorescence artefact?] | 13.4 | nt
N#CC(C(=O)NCCc1ccccc1)c1nc2ccccc2nc1N1CCOCC1 (stereo not drawn) | 1 | 75.5*[fluorescence artefact?] | 167.8 | 31.0 | 0.331
COc1ccc(Cl)cc1C(=O)Nc1ccccc1N1CCN(C)CC1 | 1.1 | -5.7 | 115.9 | -2.0 | 3.49*
COc1ccc(C2C(C#N)=C(N)Oc3n[nH]c(C)c32)cc1Cn1nnc2ccccc21 (stereo not drawn) | 1.1 | 1.0 | 111.7 | 6.8 | 0.468
O=c1[nH]c2ccc(Br)cc2c(-c2ccccc2)c1N1CCOCC1 | 1.1 | 30.2 | 429.5*[fluorescence artefact?] | 18.5 | nt
CCCc1nc2ccccc2c(=O)n1/N=C/c1ccc(O)cc1 | 1.1 | -2.6 | 116.8 | -2.4 | -0.75
CCOC(=O)CCc1c(C)c2ccc(OCC(=O)N(CC)CC)c(C)c2oc1=O | 1.2 | -4.1 | 109.0 | 3.6 | 2.69*
O=C(Nc1ccc(Cl)c(C(F)(F)F)c1)NC1CC2CCCC(C1)N2C1CC1 (stereo not drawn) | 1.1 | 5.5 | 85.2 | 6.0 | -0.34
Cc1cc(C)nc(NS(=O)(=O)c2ccc(NC(=O)c3ccco3)cc2)n1 | 1.1 | -5.3 | 102.5 | 68.8*[fluorescence artefact?] | 0.874
COC(=O)/C(=C\Nc1ccc(Cl)cc1Cl)NC(=O)c1ccc(Cl)cc1Cl | nt | 74.5*[fluorescence artefact?] | 52.0 | 46.2 | nt
CNC(=O)C1(C)C=CCN1C(=O)OC (stereo not drawn) | 1.3 | nt | nt | nt | nt
O=C(Nc1ccc(-c2nc3cccnc3s2)cc1)c1ccco1 | 1.9 | 55.8*[fluorescence artefact?] | 155.8 | 41.5 | 0.0965
CC(C)c1nnc(NC(=O)C2CCN(c3nc4ccccc4s3)CC2)s1 | 1.1 | 66.9*[fluorescence artefact?] | 107.3 | -5.8 | 1.68
CCOc1ccc(-n2c(SCC(=O)Nc3nccs3)nc3c(c2=O)SCC3)cc1 | 1.1 | 76.5*[fluorescence artefact?] | 78.3 | 47.8 | 1.86
O=C(CSc1nnc(-c2ccccn2)n1Cc1ccco1)c1ccc(-c2ccccc2)cc1 | 1 | 38.7 | 227.7*[fluorescence artefact?] | 37.7 | -0.968
CC(C)=CCc1c(O)cc(O)c2c(=O)c3c(CC=C(C)C)c(O)ccc3oc12 | nt | nt | nt | nt | 1.73
SMILES | MT1-MMP txn act | ERa coact inh | ERa SRC1 pot | ERb coact inh | DAT uptake mod
C[C@@]12CCC=C[C@H]1[C@H](c1ccc(C(F)(F)F)cc1)N(Cc1ccccc1)C2=O | nt | nt | nt | nt | 0.494
CN1CCc2nc(NC(=O)c3cccc(OC(F)F)c3)sc2C1 | 1.2 | -2.4 | 116.0 | -6.2 | -0.764
COc1ccc(C2/C=C\CN(Cc3ccco3)CC(=O)N2Cc2ccc(F)cc2)cc1 (stereo not drawn) | nt | nt | nt | nt | -0.00262
Cc1[nH]nc(N2CCCCCC2)c1[N+](=O)[O-] | 1 | -2.0 | 110.5 | -10.7 | 0.0834
Cc1ccc2nc(SCC(=O)c3cc(C)n(C)c3C)[nH]c2c1 | 1.2 | -9.6 | 87.2 | -25.0 | 1.06
COC(=O)CCC/C=C1/SCC(NC(=O)c2ccccc2)C1O (stereo not drawn) | 1 | 16.7 | 212.8* | 2.8 | 0.371
CCCC[C@@H]1C[C@H]1C(NC(=O)c1cccs1)c1ccc(Cl)cc1 (stereo partly drawn) | 1.2 | nt | nt | nt | nt
Cc1cccc(C(=O)N/N=C/c2ccc(OCC(=O)N3CCCCC3)cc2)c1 | nt | nt | nt | nt | 2.19*
